The values below come from the supplement of paper PMC6555819.

Experiment in all cases: PBM binding z-score (relative to random genomic background probes); higher = stronger binding; sequences stand for … in GC…GCGATTGACAGCGTAGAATGAAGG
Assay [1] concerns FXR:RXRa (NR concentration 270 nM, RXRa partner concentration 90 nM). The method in brief: (§1)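 Binding z-scores take random background probes as their reference. They come from custom Agilent 4×180K protein-binding microarrays incubated 1 h with ligand-free nuclear receptor dimers, with antibodies against each partner (one per run) detecting binding. Scanned fluorescence was regression-normalized.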

In assay [2] the test system is LXRa:RXRa (NR concentration 270 nM, RXRa partner concentration 90 nM). The method in brief: as §1
Assay [3] concerns LXRa homodimer (NR concentration 270 nM). The method in brief:
as §1

Assay [4] deals with LXRb:RXRa (NR concentration 270 nM, RXRa partner concentration 90 nM). The method in brief:
as §1

In assay [5] the test system is LXRb homodimer (NR concentration 270 nM). The method in brief: as §1
The subject of assay [6] is PPARa:RXRa (NR concentration 270 nM, RXRa partner concentration 90 nM). The method in brief:
as §1

Assay [7] deals with PPARg:RXRa (NR concentration 180 nM, RXRa partner concentration 90 nM). The method in brief:
as §1

Assay [8] has as its system PPARg:RXRa 270nM:90nM, anti-RXR (NR concentration 270 nM, RXRa partner concentration 90 nM). The method in brief:
as §1

Assay [9] deals with PPARg:RXRa 30nM:10nM, anti-RXR (NR concentration 30 nM, RXRa partner concentration 10 nM). The method in brief: as §1
Assay [10] has as its system PPARg:RXRa 90nM:30nM, anti-RXR (NR concentration 90 nM, RXRa partner concentration 30 nM). The method in brief: as §1
In assay [11] the test system is PPARg:RXRa DBDmut IVT, anti-RXR (DBD mutation: RXRa K156A/R161A, NR concentration 270 nM, RXRa partner concentration 90 nM). The method in brief: as §1
Assay [12] has as its system PPARg:RXRa IVT, anti-PPARg (NR concentration 270 nM, RXRa partner concentration 90 nM). The method in brief:
as §1

The subject of assay [13] is PPARg DBDmut:RXRa IVT, anti-PPARg (DBD mutation: PPARg1 K132A/R137A, NR concentration 270 nM, RXRa partner concentration 90 nM). The method in brief: as §1
For assay [14], the system named is PPARg DBDmut IVT, anti-PPARg (DBD mutation: PPARg1 K132A/R137A, NR concentration 270 nM). The method in brief: as §1
For assay [15], the system named is PPARg homodimer (NR concentration 180 nM). The method in brief: as §1
The subject of assay [16] is PXR:RXRa (NR concentration 270 nM, RXRa partner concentration 90 nM). The method in brief:
as §1

The subject of assay [17] is PXR homodimer (NR concentration 270 nM). The method in brief: as §1
In assay [18] the test system is RARa:RXR (NR concentration 270 nM, RXRa partner concentration 90 nM). The method in brief:
as §1

For assay [19], the system named is RARa homodimer (NR concentration 270 nM). The method in brief: as §1
The subject of assay [20] is RARb:RXRa (NR concentration 270 nM, RXRa partner concentration 90 nM). The method in brief:
as §1

TCAGACAGGTGCAGGTAACTCAGGTACGCAGTCG: the PBM binding z-score was 0.317 in [1]; 0.617 in assay [2]; -0.304 in assay [3]; 0.192 in assay [4]; -0.936 in assay [5]; 0.506 in assay [6]. Also, the PBM binding z-score in assay [7] was 0.493; in assay [8], 1.31; in assay [9] it was 2.88; in assay [10] it was 2.35; in assay [11], 1.83; in assay [12], -0.017. Moreover, the PBM binding z-score in assay [13] was -0.24; in [14], -0.576; in assay [15] it was -0.207; in assay [16] it was 0.426; in assay [17] it was -0.203; in assay [18], 0.659. The values for the PBM binding z-score in assay [19] and in [20] were -0.372 and 0.311, respectively.

As for TCGAGTAGGTTACCCATGGGGCATTCAGCTTTCT, the PBM binding z-score in assay [1] is 0.292; in assay [2] it was 1.66; in [3], -0.443; in assay [4], 0.752; in assay [5] it was -0.79; in assay [6] it was 1.09. Moreover, the PBM binding z-score turned out to be 0.462 in assay [7]; 1.36 in [8]; 1.23 in assay [9]; 1.18 in assay [10]; 2.81 in assay [11]; 2.66 in assay [12]. The PBM binding z-score is -0.222 in [13]; -0.778 in assay [14]; -0.0262 in [15]; 0.0585 in [16]; -0.728 in [17]; 0.457 in assay [18]. Moreover, the figures for the PBM binding z-score in assay [19] and in assay [20] were -0.95 and 0.891, respectively.

Consider TGAACGAGGTTAAAGATCAGGGAACGTGGCGTCG, for which the PBM binding z-score in [1] was 2.87; in [2] it was 2.22; in [3] it was -0.236; in [4], 1.57; in assay [5], -0.0519; in assay [6], 4.05. Also, the PBM binding z-score amounted to 5.17 in [7]; 5.68 in assay [8]; 4.28 in [9]; 6 in assay [10]; 1.29 in assay [11]; 2.81 in [12]. Moreover, the PBM binding z-score in assay [13] was 0.475; in [14] it was -0.0335; in [15], 0.615; in [16], 1.99; in assay [17], -0.0143; in assay [18], 2.94. Further, the PBM binding z-score in [19] is -0.0319; in [20] it was 1.95.

Regarding TATACAGGCTCAAAGGCCAGAGTACGAATGTCGA, the PBM binding z-score is -0.0411 in assay [1]; 0.0342 in assay [2]; -0.184 in assay [3]; -0.265 in assay [4]; -0.0867 in assay [5]; 0.221 in assay [6]. Further, the PBM binding z-score was 1.03 in assay [7]; 1.75 in assay [8]; 0.77 in assay [9]; 1.4 in assay [10]; -0.518 in [11]; 0.865 in [12]. Also, the PBM binding z-score was 0.383 in [13]; 0.281 in [14]; -0.146 in assay [15]; -0.262 in assay [16]; -0.323 in [17]; -0.258 in assay [18]. Moreover, the results for the PBM binding z-score in assay [19] and in assay [20] were 0.14 and 0.95, respectively.

As to CTTAGCAGGCCAATCTGGGTCACTCAAGGCTTGA, the PBM binding z-score in [1] is 0.29; in [2] it was 1.18; in assay [3], -0.362; in assay [4] it was 0.386; in assay [5] it was -0.93; in assay [6] it was 3.08. In addition, the PBM binding z-score in assay [7] is 2.4; in [8] it was 2.51; in [9] it was -0.0201; in assay [10], 1.43; in assay [11], 4.54; in assay [12], 5.41. Further, the PBM binding z-score is 1.49 in assay [13]; -0.595 in assay [14]; 0.867 in assay [15]; 0.661 in assay [16]; -0.63 in assay [17]; 1.8 in assay [18]. Also, the PBM binding z-score in [19] is -0.332; in [20], 1.46.

In the case of CTGACTGGGGCAGAAAGGTTACCATACCATCCGG, the PBM binding z-score in assay [1] was 0.933; in assay [2] it was 1.01; in [3], 0.207; in [4], 1.5; in [5], -0.293; in assay [6], 2.65. Also, the PBM binding z-score in assay [7] was found to be 2.32; in assay [8], 3; in assay [9], 1.18; in assay [10] it was 2.35; in [11] it was 2.87; in assay [12], 3.6. The PBM binding z-score in [13] was determined as 0.376; in assay [14], 0.141; in assay [15], 1.76; in [16], 1.12; in assay [17] it was 0.49; in [18], 1.75. For the same sequence, the values for the PBM binding z-score in assay [19] and in [20] were 0.326 and 2.13, respectively.
